In the supplement of paper PMC10127200:
Where a name gives a salt, the structure may show the parent alone.

Columns and labels:
Assay in all cases: Euclidean distance of Cell Painting phenotypic profile (signed KS, 77 features) to DMSO centroid (dimensionless distance); 5 or 10 uM (library dependent); higher = stronger phenotypic change vs DMSO (phenoactivity)
Conditions in all cases: 48 h
786-O = system: 786-O
How it was run: (§1)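 Five cancer lines, together with a healthy fibroblast line, received library compounds for 48 h at a library-dependent 10 or 5 uM and 0.1% DMSO final. Harmony then derived 77 features from confocal 20X images (9 fields/well) of the stained cells, scoring each as a signed Kolmogorov-Smirnov statistic against same-plate vehicle wells. After plate-position correction, correlation weighting and replicate averaging at the top dose, phenoactivity was taken as each profile's Euclidean distance to the median vehicle profile.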

A549 = system: A549
How it was run: as §1

DU145 = system: DU145
How it was run: as §1

FB = system: FB
How it was run: as §1

HEPG2 = system: HEPG2
How it was run: as §1

OVCAR4 = system: OVCAR4
How it was run: as §1

SMILES	Euclidean distance (786-O)	Euclidean distance (A549)	Euclidean distance (DU145)	Euclidean distance (FB)	Euclidean distance (HEPG2)	Euclidean distance (OVCAR4)
Cc1cc(-c2ccc(/N=N/c3ccc4c(S(=O)(=O)O)cc(S(=O)(=O)O)c(N)c4c3O)c(C)c2)ccc1/N=N/c1ccc2c(S(=O)(=O)O)cc(S(=O)(=O)O)c(N)c2c1O [Evans Blue]	0.929	0.808	0.955	1.65	0.481	1.37
NCCc1c[nH]cn1 [Histamine]	1.05	1.15	1.33	1.24	1.08	1.27
N=C(NOCC(O)CN1CCCCC1)c1cccnc1 (centres undefined)	1.13	0.912	1.06	1.33	0.604	1.05
CCC(=O)Oc1ccc2c(c1)CCC1C2CCC2(C)C(OC(=O)CC)CCC12 (stereo not drawn) [17-Beta-Estradiol-3.17-Dipropionate]	1.55	0.8	1.46	1.21	0.326	0.98
CC(=O)OCC(=O)[C@@]1(O)[C@H](C)C[C@H]2[C@@H]3CCC4=CC(=O)C=C[C@]4(C)[C@@]3(F)[C@@H](O)C[C@@]21C [Dexamethasone Acetate]	1.08	2.1	2.41	1.85	0.691	1.67
CN(C)N(C)C(=O)[C@@]1(Cc2ccccc2)CCCN(C(=O)[C@@H](Cc2c[nH]c3ccccc23)NC(=O)C(C)(C)N)C1 [Anamorelin]	1.33	0.796	0.841	1.59	0.82	0.802
C[N+](C)(C)CC(=O)O [Betaine]	1.1	0.84	0.542	0.947	1.41	0.81
CC(C)c1cc(C(=O)N2Cc3ccc(CN4CCN(C)CC4)cc3C2)c(O)cc1O	3.5	2.81	3.91	2.97	2.99	2.89
N=C(N)NC(=O)c1nc(Cl)c(N)nc1N [Amiloride HCl dihydrate]	1.53	1.27	1.11	1.58	0.663	1.28
Cc1ccc(-c2nc(N)nc3c2nnn3Cc2cccc(CO[C@H]3CCOC3)n2)o1	0.843	0.446	0.81	1.32	0.731	0.627
CC(C(=O)O)c1ccc2c(c1)CC(=O)c1ccccc1S2 (centres undefined) [Zaltoprofen]	1.08	1.02	1.23	0.873	0.423	1.24
Cc1ccc(CNc2ncnc3ccc(-c4ccc(CO)o4)cc23)o1	1.8	1.95	1.67	1.25	2.04	1.67
CS(=O)(=O)CCNCc1ccc(-c2ccc3ncnc(Nc4ccc(OCc5cccc(F)c5)c(Cl)c4)c3c2)o1	3.78	3.57	3.75	4.09	4.37	3.36
CCC(=O)NS(=O)(=O)c1ccc(-c2c(-c3ccccc3)noc2C)cc1 [Parecoxib Sodium]	0.662	0.521	0.541	0.844	0.676	0.905
Cc1ccc(NCCCc2ccccc2)c(N)c1	0.637	0.572	0.826	0.816	0.57	0.53
C[C@H](NC(=O)[C@@H](Cc1ccc2ccccc2c1)NC(=O)[C@@H](C)N)C(=O)N[C@@H](Cc1c[nH]c2ccccc12)C(=O)N[C@H](Cc1ccccc1)C(=O)N[C@@H](CCCCN)C(N)=O	1.39	0.626	1.01	0.873	2.01	1.29
CNC(=O)c1ccccc1Nc1nc(Nc2ccc(N3CCOCC3)cc2OC)ncc1Cl	2.97	3.02	2.18	3.92	2.08	3.5
COc1ccc(-c2nc(N3CCOCC3)c3sc(CN(C)c4ncc(C(=O)NO)cn4)cc3n2)cn1	3.46	4.27	4.25	3.52	4.2	3.25
CC(C)C[C@H](NC(=O)[C@H](Cc1ccccc1)NC(=O)c1cnccn1)B(O)O [Bortezomib]	5.28	3.87	6.56	6.53	4.55	5.51
NCCCCCNCC12CC3CC(CC(C3)C1)C2 [IEM 1754 dihydrobroMide]	0.936	0.504	0.662	0.973	2.44	0.664
CCC(=O)O[C@@H](O[P@](=O)(CCCCc1ccccc1)CC(=O)N1C[C@H](C2CCCCC2)C[C@H]1C(=O)O)C(C)C [Fosinopril Sodium]	1.19	0.719	1.62	0.746	0.444	1.23
C/C(=N\NC(=S)N1CCC1)c1ccccn1	3.65	3.49	3.44	3.45	4.41	4.89
O=C(Nc1cccc(C2=NCCN2)c1)Nc1cccc(C2=NCCN2)c1 [Imidocarb dipropionate]	1.26	1.66	1.76	1.4	1.23	1.75
Cc1cnc(NC(=O)Nc2cc(Br)c(C)cc2OC[C@@H]2CNCCO2)cn1	2.52	1.52	1.04	1.52	2.15	3.62
